# Results from PubChem BioAssay (NCI).
# “And” between values parts separate entries of the source, which are not always exact repeats. Equal entries are not always repeated. About 83,000 compounds went through this panel and 20% of them were active in at least one assay; those are over-represented in the sample as a whole.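 Values shown are percent growth following 48 h exposure of cells in 96-well plates to a single concentration of compound; below 10 was considered active.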 The source made the active and inactive calls.
# Assays:
# Assay in all cases: NCI-60 one-dose screen, 48 h (100 = growth as untreated, 0 = no growth, -100 = all killed)
# EKVX NSCLC = system: EKVX NSCLC
# SN12C renal = settings: 10 µM unless noted
# UO-31 renal = system: UO-31 renal
# TK-10 renal = system: TK-10 renal
# ACHN renal = settings: 10 µM unless noted
# CAKI-1 renal = settings: 10 µM unless noted
# A498 renal = settings: 10 µM unless noted
# CCRF-CEM leukemia = settings: 10 µM unless noted
# MOLT-4 leukemia = system: MOLT-4 leukemia
# SR leukemia = system: SR leukemia
# RPMI-8226 leukemia = system: RPMI-8226 leukemia
# OVCAR-8 ovarian = system: OVCAR-8 ovarian
# OVCAR-5 ovarian = system: OVCAR-5 ovarian
# OVCAR-4 ovarian = system: OVCAR-4 ovarian
# SK-OV-3 ovarian = system: SK-OV-3 ovarian
# IGROV1 ovarian = system: IGROV1 ovarian
# OVCAR-3 ovarian = system: OVCAR-3 ovarian
# HS 578T breast = system: HS 578T breast
# NCI/ADR-RES ovarian = system: NCI/ADR-RES ovarian
structure (smiles),measurement,setting,value
CCN(CC)CCOc1ccc(/C(=C(\Cl)c2ccccc2)c2ccccc2)cc1,growth,EKVX NSCLC; 10 µM unless noted,47.7% (inactive) and 87.7% (inactive)
same,growth,SN12C renal,54.8% (inactive) and 75.6% (inactive)
same,growth,UO-31 renal; 10 µM unless noted,24% (inactive) and 66.4% (inactive)
same,growth,TK-10 renal; 10 µM unless noted,111% (inactive)
same,growth,ACHN renal,52.8% (inactive) and 81.3% (inactive)
same,growth,CAKI-1 renal,41.3% (inactive) and 69.9% (inactive)
same,growth,A498 renal,77.1% (inactive)
same,growth,CCRF-CEM leukemia,28% (inactive) and 89% (inactive)
same,growth,MOLT-4 leukemia; 10 µM unless noted,36.8% (inactive) and 91.6% (inactive)
same,growth,SR leukemia; 10 µM unless noted,17.4% (inactive) and 85.1% (inactive)
same,growth,RPMI-8226 leukemia; 10 µM unless noted,-21.2% (active) and 88.8% (inactive)
same,growth,OVCAR-8 ovarian; 10 µM unless noted,67.2% (inactive) and 104% (inactive)
same,growth,OVCAR-5 ovarian; 10 µM unless noted,47.5% (inactive) and 72.4% (inactive)
same,growth,OVCAR-4 ovarian; 10 µM unless noted,55.5% (inactive) and 47.4% (inactive)
same,growth,SK-OV-3 ovarian; 10 µM unless noted,45.5% (inactive) and 80.8% (inactive)
same,growth,IGROV1 ovarian; 10 µM unless noted,53.6% (inactive)
same,growth,OVCAR-3 ovarian; 10 µM unless noted,76.9% (inactive) and 118% (inactive)
same,growth,HS 578T breast; 10 µM unless noted,55% (inactive)
same,growth,NCI/ADR-RES ovarian; 10 µM unless noted,59.3% (inactive) and 92.9% (inactive)
Nc1nc(CSc2n[nH]c(N)n2)nc(Nc2ccccc2)n1,growth,EKVX NSCLC; 10 µM unless noted,96.1% (inactive)
same,growth,SN12C renal,101% (inactive)
same,growth,UO-31 renal; 10 µM unless noted,87.2% (inactive)
same,growth,TK-10 renal; 10 µM unless noted,99.1% (inactive)
same,growth,ACHN renal,98.6% (inactive)
same,growth,CAKI-1 renal,87.6% (inactive)
same,growth,A498 renal,89.3% (inactive)
same,growth,CCRF-CEM leukemia,45.9% (inactive)
same,growth,MOLT-4 leukemia; 10 µM unless noted,107% (inactive)
same,growth,SR leukemia; 10 µM unless noted,120% (inactive)
same,growth,RPMI-8226 leukemia; 10 µM unless noted,102% (inactive)
same,growth,OVCAR-8 ovarian; 10 µM unless noted,104% (inactive)
same,growth,OVCAR-5 ovarian; 10 µM unless noted,98.8% (inactive)
same,growth,OVCAR-4 ovarian; 10 µM unless noted,93.4% (inactive)
same,growth,SK-OV-3 ovarian; 10 µM unless noted,104% (inactive)
same,growth,IGROV1 ovarian; 10 µM unless noted,108% (inactive)
same,growth,OVCAR-3 ovarian; 10 µM unless noted,105% (inactive)
same,growth,HS 578T breast; 10 µM unless noted,81.5% (inactive)
same,growth,NCI/ADR-RES ovarian; 10 µM unless noted,105% (inactive)
Nc1c(C(=O)Nc2ccncc2)sc2nc3c(cc12)CCCCCCCC3,growth,EKVX NSCLC; 10 µM unless noted,-31.2% (active)
same,growth,SN12C renal,-65.1% (active)
same,growth,UO-31 renal; 10 µM unless noted,-95% (active)
same,growth,TK-10 renal; 10 µM unless noted,-75.6% (active)
same,growth,ACHN renal,-98.8% (active)
same,growth,CAKI-1 renal,-94.8% (active)
same,growth,A498 renal,-9% (active)
same,growth,CCRF-CEM leukemia,-37.9% (active)
same,growth,MOLT-4 leukemia; 10 µM unless noted,-40.6% (active)
same,growth,SR leukemia; 10 µM unless noted,-27.5% (active)
same,growth,RPMI-8226 leukemia; 10 µM unless noted,-49% (active)
same,growth,OVCAR-8 ovarian; 10 µM unless noted,-90.6% (active)
same,growth,OVCAR-5 ovarian; 10 µM unless noted,-75.8% (active)
same,growth,OVCAR-4 ovarian; 10 µM unless noted,-84.6% (active)
same,growth,SK-OV-3 ovarian; 10 µM unless noted,-92.1% (active)
same,growth,IGROV1 ovarian; 10 µM unless noted,-73.7% (active)
same,growth,OVCAR-3 ovarian; 10 µM unless noted,-81.8% (active)
same,growth,HS 578T breast; 10 µM unless noted,-37.1% (active)
same,growth,NCI/ADR-RES ovarian; 10 µM unless noted,-64.8% (active)
CCC(=O)Oc1cc(Cl)c(Cl)cc1Cl,growth,EKVX NSCLC; 10 µM unless noted,102% (inactive)
same,growth,SN12C renal,97.9% (inactive)
same,growth,UO-31 renal; 10 µM unless noted,95.3% (inactive)
same,growth,TK-10 renal; 10 µM unless noted,98.5% (inactive)
same,growth,ACHN renal,101% (inactive)
same,growth,CAKI-1 renal,99.2% (inactive)
same,growth,A498 renal,83.3% (inactive)
same,growth,CCRF-CEM leukemia,105% (inactive)
same,growth,MOLT-4 leukemia; 10 µM unless noted,111% (inactive)
same,growth,SR leukemia; 10 µM unless noted,101% (inactive)
same,growth,RPMI-8226 leukemia; 10 µM unless noted,102% (inactive)
same,growth,OVCAR-8 ovarian; 10 µM unless noted,96.9% (inactive)
same,growth,OVCAR-5 ovarian; 10 µM unless noted,90.2% (inactive)
same,growth,OVCAR-4 ovarian; 10 µM unless noted,101% (inactive)
same,growth,SK-OV-3 ovarian; 10 µM unless noted,107% (inactive)
same,growth,IGROV1 ovarian; 10 µM unless noted,108% (inactive)
same,growth,OVCAR-3 ovarian; 10 µM unless noted,113% (inactive)
same,growth,HS 578T breast; 10 µM unless noted,97.4% (inactive)
same,growth,NCI/ADR-RES ovarian; 10 µM unless noted,108% (inactive)
COc1ccc(C(=O)/C=C/c2ccc(OCc3ccc(Cl)cc3)cc2)cc1OC,growth,EKVX NSCLC; 10 µM,109% (inactive)
same,growth,EKVX NSCLC; 100 µM,29.1% (inactive)
same,growth,UO-31 renal; 10 µM,85.8% (inactive)
same,growth,UO-31 renal; 100 µM,41.4% (inactive)
same,growth,TK-10 renal; 10 µM,101% (inactive)
same,growth,TK-10 renal; 100 µM,0.092% (active)
same,growth,ACHN renal,103% (inactive)
same,growth,CCRF-CEM leukemia,73.4% [100 µM] (inactive)
same,growth,MOLT-4 leukemia; 10 µM,90.4% (inactive)
same,growth,MOLT-4 leukemia; 100 µM,62.8% (inactive)
same,growth,SR leukemia; 10 µM,78.2% (inactive)
same,growth,SR leukemia; 100 µM,43.8% (inactive)
same,growth,RPMI-8226 leukemia; 10 µM,88.5% (inactive)
same,growth,RPMI-8226 leukemia; 100 µM,55.8% (inactive)
same,growth,OVCAR-8 ovarian; 10 µM,92% (inactive)
same,growth,OVCAR-8 ovarian; 100 µM,-8.35% (active)
same,growth,OVCAR-5 ovarian; 10 µM,103% (inactive)
same,growth,OVCAR-5 ovarian; 100 µM,135% (inactive)
same,growth,OVCAR-4 ovarian; 10 µM,86% (inactive)
same,growth,OVCAR-4 ovarian; 100 µM,-4.25% (active)
same,growth,SK-OV-3 ovarian; 10 µM,120% (inactive)
same,growth,SK-OV-3 ovarian; 100 µM,7.5% (active)
same,growth,IGROV1 ovarian; 10 µM,105% (inactive)
same,growth,IGROV1 ovarian; 100 µM,4.98% (active)
same,growth,OVCAR-3 ovarian; 10 µM,104% (inactive)
same,growth,OVCAR-3 ovarian; 100 µM,-45.2% (active)
same,growth,HS 578T breast; 10 µM,93.5% (inactive)
same,growth,HS 578T breast; 100 µM,-1.6% (active)
same,growth,NCI/ADR-RES ovarian; 10 µM,91.5% (inactive)
same,growth,NCI/ADR-RES ovarian; 100 µM,0.0169% (active)
COc1c(F)cc(-n2c(C(=O)N3CC(F)C3)cc3cccnc32)cc1F,growth,EKVX NSCLC; 10 µM unless noted,103% (inactive)
same,growth,SN12C renal,97.6% (inactive)
same,growth,UO-31 renal; 10 µM unless noted,74.2% (inactive)
same,growth,TK-10 renal; 10 µM unless noted,99% (inactive)
same,growth,ACHN renal,93.2% (inactive)
same,growth,CAKI-1 renal,86.3% (inactive)
same,growth,A498 renal,107% (inactive)
same,growth,CCRF-CEM leukemia,99.1% (inactive)
same,growth,MOLT-4 leukemia; 10 µM unless noted,97.8% (inactive)
same,growth,SR leukemia; 10 µM unless noted,97.1% (inactive)
same,growth,RPMI-8226 leukemia; 10 µM unless noted,95.1% (inactive)
same,growth,OVCAR-8 ovarian; 10 µM unless noted,102% (inactive)
same,growth,OVCAR-5 ovarian; 10 µM unless noted,100% (inactive)
same,growth,OVCAR-4 ovarian; 10 µM unless noted,97.1% (inactive)
same,growth,SK-OV-3 ovarian; 10 µM unless noted,111% (inactive)
same,growth,IGROV1 ovarian; 10 µM unless noted,94.4% (inactive)
same,growth,OVCAR-3 ovarian; 10 µM unless noted,101% (inactive)
same,growth,HS 578T breast; 10 µM unless noted,105% (inactive)
same,growth,NCI/ADR-RES ovarian; 10 µM unless noted,90.7% (inactive)
